Assay outcomes: PubChem BioAssay, National Center for Advancing Translational Sciences (NCATS)
TR SRC2 fluor cs – Texas Red fluorescence interference in TRb-SRC2 counter-screen | actives 0.29% (n = 280,000) | AID 1479 | TRb/SRC2 Texas Red total fluorescence interference | Potency, µM (doses to about 106 µM); active = well fitted curve in either direction with a large enough effect; inconclusive = small, poorly fitted or top-dose-only effect
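Flags fluorescent or light-absorbing compounds by total fluorescence, S + 2P, at 555 nm excitation and 632 nm emission. Mixture: 20 nM Texas Red SRC2 peptide, 0.6 uM human TRb LBD, 1 uM T3, 5% DMSO; compound exposure 5 h at ambient temperature.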
Tau fluor counter – counter-screen for tau fibril formation inhibitors. tau K18 P301L Alexa594 fluorescence, heparin fibrillization. Potency, µM (top dose mostly 57.7 µM). actives 0.93% (n = 280,000). AID 1463; also: nearly all actives have a fitted effect of over 55% in size
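Human tau K18 P301L (15 uM unlabeled, 0.24 uM Alexa 594-labeled) in 100 mM sodium acetate pH 7 with 20 uM heparin, 6 hr at 37 C. ThT 30 uM added, 1 hr ambient; Alexa 594 FP and total fluorescence read at 555/632 nm.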
Tau fibril FP – inhibitors of human tau fibril formation; Potency, µM (highest dose often 57.7 µM), usual class: inhibitors; actives 0.39% (n = 280,000); K18 P301L tau heparin fibrillization, Alexa594 FP, 6 h; P10636; also: nearly all actives have a fitted effect of over 55% in size
Target sequence (P10636 561-689 P618L limits assumed): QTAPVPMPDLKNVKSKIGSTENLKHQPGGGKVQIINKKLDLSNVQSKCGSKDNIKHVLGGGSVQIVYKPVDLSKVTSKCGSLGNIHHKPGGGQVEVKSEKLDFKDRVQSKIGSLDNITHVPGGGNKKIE
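Steps: dispense K18 P301L tau (15 uM plus 0.24 uM Alexa 594 tracer, final) in pH 7 sodium acetate; add compound; add heparin (20 uM final); incubate 6 hr, 37 C; add ThT (30 uM final); after 1 hr ambient, read FP.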
TRb-SRC2 inh – TRbeta-SRC2 interaction inhibition; P10828; TRbeta-SRC2 peptide binding, fluorescence polarization; receptor liganded with 1 µM T3; Potency, µM (highest dose often 106 µM), hits mostly inhibitors; actives 0.065% (n = 280,000); AID 1469; also: nearly all actives have a fitted effect of over 50% in size
Target sequence (P10828 whole entry, looked up): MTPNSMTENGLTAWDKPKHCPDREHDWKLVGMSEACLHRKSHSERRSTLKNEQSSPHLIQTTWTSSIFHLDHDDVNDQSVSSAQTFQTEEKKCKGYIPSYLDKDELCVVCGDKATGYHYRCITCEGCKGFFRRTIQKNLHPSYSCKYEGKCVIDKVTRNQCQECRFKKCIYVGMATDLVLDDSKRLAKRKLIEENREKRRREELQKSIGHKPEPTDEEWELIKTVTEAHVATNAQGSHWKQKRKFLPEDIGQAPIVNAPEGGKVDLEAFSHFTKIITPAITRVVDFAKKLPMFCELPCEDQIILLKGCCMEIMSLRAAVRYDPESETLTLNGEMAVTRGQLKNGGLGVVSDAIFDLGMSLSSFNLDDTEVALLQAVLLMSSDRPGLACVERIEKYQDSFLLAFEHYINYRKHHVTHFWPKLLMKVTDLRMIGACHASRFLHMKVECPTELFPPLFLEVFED
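Polarization signal, normalized between peptide-alone and full complex controls, measured compound effects on T3-liganded human TRb LBD (0.6 uM) binding 20 nM Texas Red SRC2 peptide after 5 hr.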
RGS12 GoLoco inh – inhibitors of human Gai1-RGS12 GoLoco interaction (red fluorophore). P63096. actives 0.44% (n = 230,000). Gai1:RGS12 GoLoco peptide FP, rhodamine, 10 min. AID 880. Potency, µM (titrated, usually from 61.6 µM), most hits filed as inhibitors; active = well fitted inhibition curve with a large enough effect, not every such curve was filed as active; inactive = no such curve, though single readings can be large or run the other way; also: nearly all actives have a fitted effect of over 30% in size
Tau fibril ThT – blocks human tau fibril formation measured by thioflavin T; actives 2.1% (n = 270,000); P10636; recombinant tau K18 P301L (four-repeat tau fragment), heparin-induced fibrillization, ThT fluorescence; Potency, µM (highest dose often 57.4 µM), usual class: inhibitors; also: nearly all actives have a fitted effect of over 55% in size
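In this qHTS, human K18 P301L tau is incubated with compound and heparin for 6 hr at 37 C, and Thioflavin T fluorescence then reports fibril load.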
Each line names hits and unclear results; the compound was inactive in the other large screens; ! = a repeat was not active; [ ] = remark or other dose. Most compounds without a hit are left out; they make up all but 3.1% or so of the library. Unless noted, calls follow the shape of the dose curve; as a rule, active = well fitted curve in the direction sought with a large enough effect; inconclusive = small, poorly fitted or top-dose-only effect, or another doubt; inactive = no such curve, though single readings can be large; an effect the other way counts as inactive or inconclusive.

O=C(COC(=O)CCN1C(=O)/C(=C\C=C\c2ccccc2)SC1=S)Nc1cc(F)ccc1F	Tau fluor counter inconclusive, Tau fibril ThT 6.31µM
CCOC(=O)c1sc(NC(=O)CSc2nc(C)cc(-c3ccccc3)n2)c(C#N)c1C	Tau fluor counter inconclusive, Tau fibril FP inconclusive, Tau fibril ThT 35µM
COc1ccc(NC(=O)CSc2nc(-c3ccc(F)cc3)[nH]c2-c2ccc(C)cc2)cc1OC	Tau fluor counter 3.55µM[quencher], Tau fibril ThT inconclusive (no result: RGS12 GoLoco inh)
Cc1ccc2nc(N/N=C\c3ccc([N+](=O)[O-])o3)nc(-c3ccccc3)c2c1	Tau fluor counter 10µM[quencher], Tau fibril ThT 3.2µM
CCn1c2ccccc2c2cc(NC(=O)c3ccco3)ccc21	Tau fluor counter 25µM[quencher], Tau fibril ThT inconclusive
CCCCC(=O)NNC(=S)NCc1ccccc1	none
O=C(CCCOc1ccc(Cl)cc1Cl)N/N=C/c1ccccc1O	TR SRC2 fluor cs 32µM[quencher]
O=C(CS)Nc1ccc2ccccc2c1	Tau fluor counter inconclusive, Tau fibril FP inconclusive, Tau fibril ThT 25.1µM
O=[N+]([O-])c1ccc(N/N=C/c2ccc(O)c(O)c2O)c(S(=O)(=O)N2CCOCC2)c1	TR SRC2 fluor cs inconclusive, Tau fluor counter inconclusive, Tau fibril FP 10µM, Tau fibril ThT 4µM
Cc1ccc(C(=O)/C=C/Nc2cccc([N+](=O)[O-])c2)o1	Tau fluor counter inconclusive, Tau fibril ThT 14µM
O=C(CNC(=O)c1ccccc1)NC1(C(=O)NC2CCCCC2)CCCCC1	none
COc1ccc(Nc2cc(C(=O)NCCCN(C)C3CCCCC3)c3ccccc3n2)c(OC)c1	Tau fluor counter inconclusive, Tau fibril ThT inconclusive (no result: RGS12 GoLoco inh)
CCNc1cc(N2CCCC2)ccc1[N+](=O)[O-]	Tau fibril ThT 11µM
CCOC(=O)C(CCc1ccccc1)NC(C)C(=O)N1C(C(=O)O)CC2CCCC21 (stereo not drawn)	none
CC(=O)Nc1ccc(NC(C)=O)s1	none
Cc1ccccc1OCc1ccc(-c2nc(C#N)c(NCc3cccnc3)o2)o1	TR SRC2 fluor cs inconclusive, Tau fluor counter 17.8µM[quencher], Tau fibril FP inconclusive, Tau fibril ThT inconclusive (no result: RGS12 GoLoco inh)
Cc1cc2cc(CNC(=O)c3ccc(S(=O)(=O)N4CCCC4)cc3)ccc2n1C	TR SRC2 fluor cs 44.7µM[fluorescent], Tau fibril FP inconclusive, TRb-SRC2 inh 35.5µM, Tau fibril ThT inconclusive
CC(=O)n1c2ccccc2c2nc(NC(C)C)sc21	Tau fibril FP inconclusive, Tau fibril ThT 22.4µM
COCCNC(=O)C1CCN(C(=O)c2cc3sccc3n2Cc2ccc(Cl)cc2)CC1	TR SRC2 fluor cs 28µM[quencher] (no result: RGS12 GoLoco inh)
NC(=O)CCC(=O)N1CCCC(C(=O)c2ccc3c4c(cccc24)CC3)C1 (stereo not drawn)	none
COc1cc(NC(=O)C2CCN(S(=O)(=O)c3cccnc3)CC2)cc(OC)c1OC	none
O=C(N/N=C1/C(=O)c2cccc3cccc1c23)c1ccc(Cl)cc1	Tau fibril ThT 4.47µM
Cn1nc(-c2ccccc2F)c2cc(C(=O)Nc3ccc4c(c3)OCCO4)sc21	Tau fluor counter 7.9µM[quencher], Tau fibril FP inconclusive, Tau fibril ThT inconclusive
Cc1[nH]c2ccccc2c1/C=C/C(=O)c1ccncc1	Tau fibril ThT inconclusive
COc1ccccc1-c1c(C)nn2c(NCCN3CCCC3)cc(C)nc12	none
CCOC(=O)C1=C(CC)Nc2ccccc2N=C1NC(=O)Nc1ccc(Cl)c(Cl)c1	Tau fluor counter inconclusive, Tau fibril FP 13µM, Tau fibril ThT inconclusive
COc1ccc(NC(=O)c2cc(S(=O)(=O)N3CCOCC3)cn2C)cc1Cl	TR SRC2 fluor cs 10µM[quencher] (no result: RGS12 GoLoco inh)
Cc1nn(C)c(C)c1CCNC(=O)Nc1ccccc1C(F)(F)F	Tau fibril FP inconclusive (no result: RGS12 GoLoco inh)
CCOC(=O)C1CCN(C(=O)CCc2ccccc2)CC1	none
N#CC1=C2SCN(Cc3ccccc3)CN2C(=O)CC1c1ccccc1F (stereo not drawn)	Tau fibril FP inconclusive, Tau fibril ThT inconclusive
CC1=NN(c2ccccc2)C(=O)C1N=Nc1ccc(S(N)(=O)=O)cc1 (stereo not drawn)	Tau fibril ThT inconclusive
COc1ccc(Nc2oc(COc3ccc(OC)cc3)nc2C#N)cc1	Tau fluor counter 28.2µM[quencher], Tau fibril ThT inconclusive
CCOC(=O)c1sc2nc3c(SCC(=O)O)cc(C(=O)c4cc(F)ccc4O)cn3c(=O)c2c1C	Tau fibril ThT 12.6µM
Cn1c(=O)c2c(nc(N/N=C/c3cccs3)n2Cc2ccccc2)n(C)c1=O	Tau fluor counter inconclusive, Tau fibril FP inconclusive
O=C(CCn1cnnn1)Nc1cccc(F)c1	none
CCN(CC)CCN(C(=O)c1ccco1)c1nc2c(C)cccc2s1	none (no result: RGS12 GoLoco inh)
COc1ccc(Nc2cc(C(=O)NCCCN(C)C3CCCCC3)c3ccccc3n2)cc1	Tau fluor counter 11µM[quencher], Tau fibril FP inconclusive, Tau fibril ThT inconclusive (no result: RGS12 GoLoco inh)
CCn1c(SCC(=O)Nc2nc3ccccc3s2)nnc1-c1ccc(Br)cc1	none
O=C(O)CC/C(=N/Nc1ccc([N+](=O)[O-])cc1)C(=O)O	Tau fibril ThT inconclusive
CCOC(=O)/C(=N\Nc1ccccc1)c1csc(Nc2ccc(C)cc2)n1	Tau fluor counter 7.08µM[quencher], Tau fibril ThT inconclusive
Cc1ccc(-c2csc(CC(N)=O)n2)cc1	none
CCOc1ccc(C(=O)N/N=C/c2ccc(-c3ccc(S(=O)(=O)Nc4ncccn4)cc3)o2)cc1	Tau fibril ThT inconclusive
CC(C)Oc1cc(NC(=O)CSCC(=O)Nc2cccc(C(F)(F)F)c2)c(Cl)cc1Cl	Tau fluor counter inconclusive, Tau fibril FP 35.5µM
CSc1nsc(/C=C/Nc2ccc(F)cc2)c1C#N	Tau fibril ThT inconclusive
COCCCNC(=O)Cn1c(=O)n(-c2cccc(C)c2)c(=O)c2c3c(sc21)CN(C(C)=O)CC3	TR SRC2 fluor cs inconclusive (no result: RGS12 GoLoco inh)
CCSc1ncc(/C=N/Nc2ccc(F)cc2)n1C	Tau fluor counter inconclusive, Tau fibril ThT 8.9µM
COc1cc(C2/C(=C(/O)c3ccc(F)cc3)C(=O)C(=O)N2CCCC(=O)O)ccc1O (stereo not drawn)	none
O=C1NC(=Nc2ccc3ccccc3c2)S/C1=C/c1ccco1	Tau fluor counter inconclusive, Tau fibril FP inconclusive, Tau fibril ThT 14.1µM
Nc1ccc(N=Nc2ccc(N)cc2)cc1	Tau fibril ThT 11µM
CC1=NOC(=O)/C1=C/c1ccc2c(c1)OCO2	Tau fibril ThT inconclusive
CC(C)CN1CCC2(CC1)CCN(C(=O)c1cc(C(F)(F)F)cc(C(F)(F)F)c1)CC2	none (no result: TR SRC2 fluor cs, Tau fluor counter, Tau fibril FP, TRb-SRC2 inh, Tau fibril ThT)
CC1=C(C(=O)Nc2ccc(C)cc2)C(c2ccc(Cl)cc2)n2nnnc2N1 (stereo not drawn)	Tau fibril FP inconclusive (no result: RGS12 GoLoco inh)
Cc1onc(-c2c(F)cccc2Cl)c1C(=O)OCC(=O)c1c[nH]c2ccccc12	Tau fluor counter 17.8µM[quencher], Tau fibril FP 17.8µM
COC(=O)Cc1[nH]nc2c1C(c1c[nH]c3ccccc13)C(C#N)=C(N)O2 (stereo not drawn)	Tau fluor counter inconclusive, Tau fibril ThT 25µM
COc1ccc(CNC(=O)Cn2ccc3cc(S(=O)(=O)N4CCCCCC4)ccc32)c(OC)c1	none (no result: RGS12 GoLoco inh)
CCOC(=O)N1CCN(C(=O)c2cccc(NC3=NC4CS(=O)(=O)CC4S3)c2)CC1 (stereo not drawn)	none
